Reference: PubChem BioAssay
Active and inactive are the calls of the source.

Legend:
[1] = system: Plasmodium falciparum Sir2 (PF13_0152, Sir2A); test: Plasmodium falciparum Sir2A binding compounds – biochemical, small-molecule microarray, 635 nm fluorescence, primary screen (AID 1098); conditions: fluorescence 635 nm, higher = more signal;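 also: score merges spot fluorescence intensity with its signal-to-noise ratio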
[2] = probe aDKK1 binding to arrayed compounds – biochemical, biotinylated probe, 635/667 nm fluorescence, primary screen (AID 1099); conditions: small-molecule microarray, higher = more signal;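 also: score merges 667nm spot fluorescence with signal to noise across triplicate slides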
[3] = probe aCHRDL2 binding to arrayed compounds – biochemical, biotinylated probe, 635/667 nm fluorescence, primary screen (AID 1100); conditions: small-molecule microarray, higher = more signal
[4] = change in splice reporter luminescence, either direction, cell-based, HEK293, spliceosome inhibition project, primary screen (AID 1101); conditions: HEK293 splicing luciferase reporter, 24 h, higher = more signal, called active from +8 up or from −8 down;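 also: HEK293 cells carrying a splicing-competent luciferase reporter gene; test concentration not given here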
[5] = biological target: Fibroblast growth factor 10 (Homo sapiens) (UniProt O15520); test: compounds binding fibroblast growth factor 10 – biochemical, small-molecule microarray, 635 nm fluorescence, primary screen (AID 1102); conditions: FGF10 binding, fluorescence 635 nm, higher = more signal
[6] = system: glycogen synthase kinase-3 (GSK3A per assay name; protocol says GSK3B); test: compounds binding glycogen synthase kinase-3 – biochemical, small-molecule microarray, 635 nm fluorescence, GSK3A, primary screen (AID 1103); conditions: fluorescence 635 nm, higher = more signal; also: the record names both GSK3A and GSK3B
[7] = biological target: Epidermal growth factor receptor (Homo sapiens) (UniProt P00533); test: compounds binding epidermal growth factor receptor – biochemical, small-molecule microarray, 635 nm fluorescence, primary screen (AID 1104); conditions: EGFR binding, higher = more signal;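 also: score merges 667 nm emission intensity with spot signal to noise over triplicate slides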
[8] = biological target: Follistatin-related protein 3 (Homo sapiens) (UniProt O95633); test: compounds binding follistatin-related protein 3 – biochemical, small-molecule microarray, 635 nm fluorescence, primary screen (AID 1105); conditions: FSTL3 binding, higher = more signal;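 also: score merges emission near 667 nm and signal to noise per printed spot across three slides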
[9] = biological target: Dickkopf-related protein 1 (Homo sapiens) (UniProt O94907); test: small molecules binding DKK1 protein – biochemical, small-molecule microarray, 635 nm fluorescence scan, primary screen (AID 1106); conditions: higher = more signal;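 also: score merges emission near 667 nm with signal to noise over three replicate slides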
[10] = system: Inhibin beta A chain (activin A); test: small molecules binding activin A – biochemical, small-molecule microarray, 635 nm fluorescence scan, primary screen (AID 1107); conditions: INHBA, higher = more signal;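 also: mouse activin A protein probed at 4.33 µg/mL on printed slides; score merges bound-protein fluorescence near 667 nm with spot signal-to-noise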
[11] = system: Human papillomavirus type 1a protein E7 (residues 44-93); test: small molecules binding HPV E7 44-93 – biochemical, small-molecule microarray, residues 44-93, 635 nm fluorescence, primary screen (AID 1108); conditions: fluorescence 635 nm, higher = more signal;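 also: E7 fragment applied at 1 µg/mL in TBST for 1 h at 4 C; score combines spot fluorescence with its signal to noise ratio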
[12] = hepatitis C replication reporter changes, two-sided – Huh7 cells, luciferase reporter, HCV replication inhibitor project, primary screen (AID 1109); conditions: Huh7 HCV replicon luciferase reporter, 48 h; higher = more signal;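 also: huh7 hepatoma cells harbouring a luciferase neomycin HCV replicon reporter; luciferase luminescence as measure of HCV replicon replication; test concentration not given here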
[13] = biological target: Left-right determination factor 2 (Homo sapiens) (UniProt O00292); test: small molecules binding LEFTY2 protein – biochemical, small-molecule microarray, 635 nm fluorescence scan, primary screen (AID 1110); conditions: higher = more signal
[14] = biological target: Calmodulin-1 (Homo sapiens) (UniProt P0DP23); test: small molecules binding calmodulin-1 with EGTA – biochemical, small-molecule microarray, Cy5-labelled CALM1, profiling panel (AID 1111); conditions: Cy5-CALM1 binding fluorescence, higher = more signal;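 also: labelled calmodulin applied in Tris saline Tween buffer holding calcium plus EGTA and DTT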
[15] = biological target: Calmodulin-1 (Homo sapiens) (UniProt P0DP23); test: small molecules binding Ca-loaded calmodulin-1 – biochemical, small-molecule microarray, Cy5-labelled CALM1, plus calcium, artefact control for SMM control-protein annotation, profiling panel (AID 1112); conditions: Cy5-CALM1 binding fluorescence, higher = more signal;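 also: score merges spot fluorescence with signal to noise from triplicate slides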
[16] = probe aWnt5a binding to arrayed compounds – biochemical, biotinylated probe, 635/667 nm fluorescence, primary screen (AID 1113); conditions: small-molecule microarray, higher = more signal;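 also: score merges 667 nm fluorescence intensity with signal-to-noise per printed feature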
[17] = probe aShh binding to arrayed compounds – biochemical, biotinylated probe, 635/667 nm fluorescence, primary screen (AID 1114); conditions: small-molecule microarray, higher = more signal;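 also: probe is biotin-labelled aShh protein from a stem cell growth factor screen; measures binding of labelled protein to compounds printed on the slide; score merges feature fluorescence at 667 nm with signal-to-noise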
[18] = probe aNog binding to arrayed compounds – biochemical, biotinylated probe, 635/667 nm fluorescence, primary screen (AID 1115); conditions: small-molecule microarray, higher = more signal;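 also: probe is biotinylated aNog protein used at 0.15 µg/mL for 1 h at 4 C; z-score combines 667 nm fluorescence of each spot with its signal to noise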
[19] = biological target: Torsin-1A-interacting protein 1 (Homo sapiens) (UniProt Q5JTV8); test: compound microarray binding of lysate hLAP1 – cell lysate, small-molecule microarray, COS7 lysate, 635/667 nm fluorescence, primary screen (AID 1116); conditions: 635 nm fluorescence, higher = more signal
[20] = biological target: Alpha-bungarotoxin (Bungarus multicinctus) (UniProt P60615); test: compounds binding labelled alpha-BTX control protein – biochemical, small-molecule microarray, Alexa647 label, 635/667 nm fluorescence, artefact control for SMM control protein annotation, profiling panel (AID 1117); conditions: alpha-BTX-A647 binding fluorescence, higher = more signal
Alpha-bungarotoxin (Bungarus multicinctus), sequence (P60615 whole entry, looked up): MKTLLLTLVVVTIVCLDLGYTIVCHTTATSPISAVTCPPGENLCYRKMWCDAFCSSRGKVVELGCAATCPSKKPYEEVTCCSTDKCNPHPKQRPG

Epidermal growth factor receptor (Homo sapiens), sequence (P00533 whole entry, looked up): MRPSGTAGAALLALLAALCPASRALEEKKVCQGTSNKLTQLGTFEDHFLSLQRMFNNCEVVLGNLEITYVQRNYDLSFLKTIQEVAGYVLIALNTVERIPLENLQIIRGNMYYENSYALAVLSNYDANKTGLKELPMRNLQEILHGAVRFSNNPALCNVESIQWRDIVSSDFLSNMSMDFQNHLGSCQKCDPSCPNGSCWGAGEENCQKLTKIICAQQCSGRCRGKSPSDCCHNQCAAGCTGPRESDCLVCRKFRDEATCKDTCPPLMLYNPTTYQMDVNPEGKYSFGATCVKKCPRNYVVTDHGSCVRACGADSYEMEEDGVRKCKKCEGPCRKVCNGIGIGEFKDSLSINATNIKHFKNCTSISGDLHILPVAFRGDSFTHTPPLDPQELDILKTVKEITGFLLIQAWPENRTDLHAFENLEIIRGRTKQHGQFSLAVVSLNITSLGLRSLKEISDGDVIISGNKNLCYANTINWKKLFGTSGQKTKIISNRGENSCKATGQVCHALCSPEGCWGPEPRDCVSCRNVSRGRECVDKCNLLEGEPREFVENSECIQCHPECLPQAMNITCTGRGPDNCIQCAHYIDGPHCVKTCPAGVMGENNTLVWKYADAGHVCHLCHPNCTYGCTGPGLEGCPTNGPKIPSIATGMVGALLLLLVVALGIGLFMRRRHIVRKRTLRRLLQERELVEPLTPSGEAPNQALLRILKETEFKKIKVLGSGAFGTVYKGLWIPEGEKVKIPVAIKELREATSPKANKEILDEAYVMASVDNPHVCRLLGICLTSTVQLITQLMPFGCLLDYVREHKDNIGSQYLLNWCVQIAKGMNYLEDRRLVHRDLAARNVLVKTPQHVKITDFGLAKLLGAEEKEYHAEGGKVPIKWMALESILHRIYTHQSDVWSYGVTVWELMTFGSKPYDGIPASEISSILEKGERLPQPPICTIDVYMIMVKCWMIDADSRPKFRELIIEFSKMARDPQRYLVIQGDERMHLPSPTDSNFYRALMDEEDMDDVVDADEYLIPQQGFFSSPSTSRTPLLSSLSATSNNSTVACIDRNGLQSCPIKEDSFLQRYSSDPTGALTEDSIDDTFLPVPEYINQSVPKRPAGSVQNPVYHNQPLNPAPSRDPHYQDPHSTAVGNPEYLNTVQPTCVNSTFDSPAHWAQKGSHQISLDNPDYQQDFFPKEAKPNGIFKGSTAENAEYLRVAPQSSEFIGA
Dickkopf-related protein 1 (Homo sapiens), sequence (O94907 whole entry, looked up): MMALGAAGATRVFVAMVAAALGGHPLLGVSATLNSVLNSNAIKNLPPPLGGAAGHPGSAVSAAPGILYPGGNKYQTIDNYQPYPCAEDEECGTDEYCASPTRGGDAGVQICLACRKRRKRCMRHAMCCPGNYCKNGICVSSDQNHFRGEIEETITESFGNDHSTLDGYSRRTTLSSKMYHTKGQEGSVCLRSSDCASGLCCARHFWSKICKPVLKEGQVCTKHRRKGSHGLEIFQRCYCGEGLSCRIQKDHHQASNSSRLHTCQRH
Left-right determination factor 2 (Homo sapiens), sequence (O00292 whole entry, looked up): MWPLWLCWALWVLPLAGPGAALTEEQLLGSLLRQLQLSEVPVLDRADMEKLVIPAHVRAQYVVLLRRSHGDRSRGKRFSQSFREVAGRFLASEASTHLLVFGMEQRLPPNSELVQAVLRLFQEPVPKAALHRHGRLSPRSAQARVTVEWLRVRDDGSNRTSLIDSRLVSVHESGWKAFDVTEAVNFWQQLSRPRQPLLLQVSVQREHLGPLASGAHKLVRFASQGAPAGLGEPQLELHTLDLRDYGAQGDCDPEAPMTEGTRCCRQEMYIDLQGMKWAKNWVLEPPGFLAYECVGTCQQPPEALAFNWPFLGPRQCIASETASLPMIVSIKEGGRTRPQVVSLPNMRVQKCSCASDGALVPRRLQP
Follistatin-related protein 3 (Homo sapiens), sequence (O95633 whole entry, looked up): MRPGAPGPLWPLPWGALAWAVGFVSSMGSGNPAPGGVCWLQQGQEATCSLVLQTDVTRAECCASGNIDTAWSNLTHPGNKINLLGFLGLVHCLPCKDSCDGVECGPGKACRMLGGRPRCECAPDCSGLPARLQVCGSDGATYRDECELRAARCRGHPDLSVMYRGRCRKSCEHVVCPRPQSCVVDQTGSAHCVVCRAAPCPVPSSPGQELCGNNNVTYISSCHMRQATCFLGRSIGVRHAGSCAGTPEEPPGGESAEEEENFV
Torsin-1A-interacting protein 1 (Homo sapiens), sequence (Q5JTV8 whole entry, looked up): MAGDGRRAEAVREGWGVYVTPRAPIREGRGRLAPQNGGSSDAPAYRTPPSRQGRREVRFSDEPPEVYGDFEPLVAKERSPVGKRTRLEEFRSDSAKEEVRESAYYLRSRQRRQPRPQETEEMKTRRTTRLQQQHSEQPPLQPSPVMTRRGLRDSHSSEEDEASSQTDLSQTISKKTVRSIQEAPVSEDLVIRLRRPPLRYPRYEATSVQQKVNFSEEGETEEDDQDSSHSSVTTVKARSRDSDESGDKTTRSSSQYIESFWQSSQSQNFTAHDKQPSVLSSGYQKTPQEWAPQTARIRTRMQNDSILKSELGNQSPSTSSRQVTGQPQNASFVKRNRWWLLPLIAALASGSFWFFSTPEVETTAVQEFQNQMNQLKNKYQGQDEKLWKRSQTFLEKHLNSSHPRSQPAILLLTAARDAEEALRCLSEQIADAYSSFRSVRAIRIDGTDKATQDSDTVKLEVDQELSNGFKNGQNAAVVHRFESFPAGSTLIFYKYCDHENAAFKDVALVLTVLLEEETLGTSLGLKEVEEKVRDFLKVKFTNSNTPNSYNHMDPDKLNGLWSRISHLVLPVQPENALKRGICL
Fibroblast growth factor 10 (Homo sapiens), sequence (O15520 whole entry, looked up): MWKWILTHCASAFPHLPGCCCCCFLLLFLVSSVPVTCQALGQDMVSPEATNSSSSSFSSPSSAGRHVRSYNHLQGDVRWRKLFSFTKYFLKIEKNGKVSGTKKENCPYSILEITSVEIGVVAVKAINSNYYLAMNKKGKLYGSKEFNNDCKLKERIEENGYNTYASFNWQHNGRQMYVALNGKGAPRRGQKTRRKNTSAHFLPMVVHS

Structure (SMILES)	composite z-score [1]	composite z-score [2]	composite z-score [3]	z-score [4]	composite z-score [5]	composite z-score [6]	composite z-score [7]	composite z-score [8]	composite z-score [9]	composite z-score [10]	composite z-score [11]	z-score [12]	composite z-score [13]	composite z-score [14]	composite z-score [15]	composite z-score [16]	composite z-score [17]	composite z-score [18]	composite z-score [19]	composite z-score [20]
CCCNC(=O)[C@@H]1c2ccccc2C(=O)N(Cc2cc(F)cc(C(F)(F)F)c2)[C@H]1c1ccc(CO)cc1	1.54	0.792	0.853	-1.26 (inactive)	0.926	1.29	0.497	1.35	0.677	1.05	0.0588	-0.901	0.498	1.04	-0.263	0.0079	0.188	-0.154	1.44	1.21
C=CCN1C(=O)[C@@]2(O[C@@H](CCn3cc([C@H](O)c4ccccc4)nn3)[C@H]([Si](C)(C)c3ccc(OC)cc3)[C@H]2C)c2cc(N3CCOC3=O)ccc21	-0.412	0.16	0.338	-2.62 (inactive)	0.0752	0.472	0.135	-0.0856	0.216	0.392	-0.0922	-3.71	-0.125	0.0419	0.462	-0.0754	-0.2	-0.0428	0.559	-0.577
C=CCNC(=O)[C@H]1[C@@H]2C(=O)O[C@@H](c3ccccc3)[C@@H](c3ccccc3)N2[C@@H](c2ccccc2OCCO)[C@]12C(=O)N(C(=O)OCCOC)c1ccc(C#CCC(C(=O)OC)C(=O)OC)cc12	1.1	0.572	0.155	-1.69 (inactive)	0.541	1.29	0.328	0.919	0.271	0.641	-0.29	-1.22	0.208	1.57	0.865	-0.012	0.217	0.419	0.926	1.87
CCCCCCc1nc(-c2cc(C)c(OC)c(C)c2)cc2c1[Si](C(C)C)(C(C)C)O[C@H]2c1ccccc1	-0.717	-0.268	0.122	0.399 (inactive)	-0.915	-0.849	-0.394	-0.677	-0.302	0.621	-0.57	0.115	-0.607	-0.482	0.244	-0.197	0.0278	-0.0755	-0.872	0.117
CCN1C(C)=C(C(=O)OC)[C@@H](c2ccccc2)N2C(=O)[C@](O)(C(=O)OC)[C@@H](c3ccccc3)C(C(=O)c3ccccc3)=C12	0.689	0.0153	-0.396	-2.45 (inactive)	0.436	0.779	0.385	0.363	0.812	-0.411	0.474	-1.15	0.499	0.0865	0.0844	-0.0685	0.166	0.158	0.653	0.232
O=C1O[C@H](c2ccccc2)[C@H](c2ccccc2)N2[C@H]1[C@@H](C(=O)Nc1nc3ccccc3s1)[C@]1(C(=O)Nc3ccc(C#CC4=CCCCC4)cc31)[C@H]2c1ccccc1OCCO	1.51	-0.0804	-0.262	-1.69 (inactive)	1.14	1.02	0.516	1.27	0.574	0.345	1.35	-1.67	0.59	1.31	0.149	-0.0714	-0.263	0.184	0.715	1.04
COc1ccc([Si](C)(C)[C@H]2[C@H](CC(=O)N3Cc4ccccc4C[C@H]3CO)O[C@@]3(C(=O)N(Cc4cccc(N5CCOC5=O)c4)c4ccccc43)[C@@H]2C)cc1	1.1	-0.158	0.0765	-1.07 (inactive)	0.701	0.461	1.13	1.24	1	0.923	0.294	-3.42	0.91	-0.792	-1.13	-0.0731	-0.17	0.232	0.473	0.894
C[C@@H]1CC[C@H]2C(=O)N3[C@@H](CC[C@@H](C)[C@@H]3c3cccc(N4CCOCC4)c3)C(=O)N2[C@H]1c1cccc(N2CCOCC2)c1	1.15	0.335	0.189	-0.188 (inactive)	0.37	0.513	0.224	1.12	1.82	0.866	0.384	0.27	0.676	-0.413	-0.403	-0.0478	0.51	-0.459	0.653	1.03
